CRFBP-R2 block: CRF-BP/CRF-R2 complex antagonism | HEK293 CRF-R2/CRF-BP, CRF-induced calcium fluorescence | inhibition, % at 11.8 µM | 350,000 compounds, 0.59% hits | AID 588475;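 active = inhibition of the ligand-induced calcium signal above about 50% at the single tested concentration, limit read from the data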
TMEM16A act: activators or potentiators of mouse TMEM16A chloride channel; B-score at 10 µM; Q8BHY3; AID 623877; 340,000 compounds, 0.3% hits; HEK293 TMEM16A/YFP-H148Q/I152L, iodide quench fluorescence; active compounds read low;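 active = fluorescence-ratio B-score plate-corrected deviation score at least 3 library SD below zero, with starting fluorescence score within 5 deviations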;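 also: channel opened by trigger with iodide after compound preincubation; score built on the fluorescence ratio of max minus min over baseline; more negative score means more quench and so TMEM16A activation or potentiation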
GRIN3A LBD mod: modulators (binders) of human NR3A ligand-binding domain. NR3A LBD differential scanning fluorimetry, Tm shift; 0% = protein alone, 100% = glycine-bound protein. Tm shift relative to glycine control, % at 25 µM. 340,000 compounds, 2.5% hits. AID 1259313;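 active = melting temperature shift of at least 10% of the positive control shift, at one fixed dose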
CRFBP-R2 agonist: CRF-BP/CRF-R2 complex agonism; 350,000 compounds, 0.46% hits; activation, % at 13.2 µM; HEK293 CRF-R2/CRF-BP, calcium dye fluorescence (FLIPR); percent of saturating CRF peptide response;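 active = activation of at least 50%, plus an integration ratio under a set limit after plate pattern correction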
MPTP block: permeability transition pore inhibition | isolated mouse mitochondria, Ca2+ swelling absorbance, 30 min | inhibition, % at 10 µM | 360,000 compounds, 1.4% hits | AID 602449;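 active = inhibition of 50% or more, scaled per plate between neutral and stimulator controls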
TMEM16A inh: mouse TMEM16A channel inhibition, primary screen | HEK293 TMEM16A/YFP iodide influx fluorescence, ionomycin | 310,000 compounds, 1.2% hits | normalized B-score (activity score, 25-100; higher = stronger inhibition) at 10 µM | Q8BHY3;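 active = ratio plate-corrected score three or more library SD toward inhibition, starting fluorescence score within five deviations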;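 also: score derived from kinetic fluorescence span divided by baseline fluorescence per well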
A number is an active result; i = inactive; nt = not tested or not shown. Hits are enriched below; roughly 5.1% of the tested compounds scored in any of these assays.

SMILES	CRFBP-R2 block	TMEM16A act	GRIN3A LBD mod	CRFBP-R2 agonist	MPTP block	TMEM16A inh
Cc1cccc2nc3ccccc3cc12	i	i	i	i	i	i
CCCC(c1nnnn1Cc1cccs1)N1CCN(c2nc3ccccc3s2)CC1 (stereo not drawn)	i	-13	i	i	i	i
O=C(CCc1c[nH]c2ccccc12)N1CCN(S(=O)(=O)c2ccc([N+](=O)[O-])cc2)CC1	i	nt	nt	i	i	nt
O=C(NC(=S)N1CCN(c2ccc(F)cc2)CC1)c1cccs1	50	i	i	i	i	i
CCN(CC)c1ccc2cc(-c3nnc(-c4ccncc4)o3)c(=O)oc2c1	i	i	i	337	i	nt
Cc1cc(S(=O)(=O)NCc2ccccc2)ccc1OCC(=O)NCC1CCCO1 (stereo not drawn)	i	i	i	241.3	i	i
Cc1ccc(CNC(=O)CN(C)S(=O)(=O)c2ccc(F)cc2)cc1	i	i	i	i	i	i
Nc1ccc(-c2nc3ccc(N)cc3s2)cc1	i	i	i	i	i	i
COc1ccc(NC(=O)Nc2nnc(CC(=O)Nc3ccccc3)s2)cc1	i	i	i	i	i	i
O=c1[nH]c(Nc2ccccc2)cc2cc(Br)ccc12	i	i	i	i	i	i
CCN1C(=O)c2cccc3c(S(=O)(=O)Nc4nc(C)cs4)ccc1c23	i	-5.12	i	i	i	i
COc1ccc(/C=N/NC(=O)c2ccc(O)cc2)cc1CN1CCCc2ccccc21	i	i	27	i	i	i
COC(=O)C1=C(C(=O)c2ccccc2)C(c2ccc(O)c(OC)c2)n2nnnc2N1 (stereo not drawn)	98	i	i	i	i	i
CCOc1ccc(/C=N/NC(=O)CC(=O)Nc2ccc(Cl)c(Cl)c2)cc1	i	i	20	i	i	i
O=C(Nc1ccc(Cl)cc1)c1ccc(-c2ccccn2)s1	i	i	31	i	i	i
COc1ccc(C(C(=O)NC2CCCCC2)N(Cc2ccco2)C(=O)c2snc(C(N)=O)c2N)cc1 (stereo not drawn)	i	i	i	i	i	nt
CSc1ccccc1NC(=O)CN1C(=O)C2CC=CCC2C1=O (stereo not drawn)	i	i	i	i	i	nt
N#Cc1nc(Nc2cccc(Cl)c2)c2ncn(C3CCCC3)c2n1	97	i	11	i	i	nt
COc1cccc(-c2csc(NC(=O)C3CC3)n2)c1	i	i	19.8	i	i	i
Cc1nc(C)c(-c2csc(Nc3ccc(S(N)(=O)=O)cc3)n2)s1	i	i	32	i	i	i
CC(C)(C)n1cnc2cc(NS(=O)(=O)c3ccccc3)ccc21	i	i	15	i	i	i
COc1cc(/C=C2\SC(=S)N(CC(=O)Nc3ccc(O)cc3)C2=O)cc(OC)c1OC	i	i	13.5	i	i	nt
Cc1ccc2oc3ccccc3c(=O)c2c1	i	i	i	i	i	nt
O=C(COC(=O)CCCCCN=C1NS(=O)(=O)c2ccccc21)Nc1ccc(Cl)c(Cl)c1	i	i	22	i	i	i
CC(=O)Nc1nnc(SCC(=O)c2ccc3c(c2)Cc2ccccc2-3)s1	i	i	14.9	i	i	i
SMILES	CRFBP-R2 block	TMEM16A act	GRIN3A LBD mod	CRFBP-R2 agonist	MPTP block	TMEM16A inh
O=C(O)c1ccc(Cl)c(NC(=O)C2CCN(S(=O)(=O)c3cccs3)CC2)c1	i	nt	nt	i	i	nt
CCCCCCC1C(C#N)=C(N)OC2=C1C(=O)CC(C)(C)C2 (stereo not drawn)	i	i	43.7	i	i	i
COC(=O)[C@]12CCCCC=C1N(Cc1ccccc1)C(=O)[C@H](CC(=O)N1CCCC1)C2	nt	nt	nt	nt	i	nt
O=c1[nH]c(-c2ccccc2)cs1	i	i	11	i	i	i
CCN(CC)C(=O)[C@H]1C[C@H](CC(=O)NCc2ccco2)C(=O)N2CCc3c([nH]c4cc(CCC(=O)N(C)C)ccc34)[C@]12C	i	nt	i	i	i	nt
Cc1ccc(C)c(NC(=O)CSc2nc(C)cs2)c1	i	i	i	i	i	nt
COc1cccc(CN(C)C(=O)c2cc(COc3ccc(-n4cncn4)cc3)on2)c1	i	i	i	i	i	25
COC(=O)c1ccc2nc(-c3ccco3)c(Cc3ccccc3C(F)(F)F)n2c1	nt	nt	nt	nt	i	nt
O=C(/C=C/c1ccc(F)cc1)Nc1cc(S(=O)(=O)N2CCOCC2)ccc1N1CCOCC1	i	nt	nt	i	i	nt
Oc1ccc(/C=C/c2nc(-c3ccccc3O)n(-c3ccccc3)n2)cc1	i	i	14.1	i	i	i

Compound activity as filed in PubChem BioAssay.
